According to PubChem BioAssay AID686978 (National Center for Advancing Translational Sciences (NCATS), 2013):
Hit rate of the full screen: of about 420,000 compounds, about 64,000 (15%) were called active. Roughly 27% stayed inconclusive and do not appear here. The call rests on the fitted dose curve; in most records, active means well fitted inhibition curve with a large enough effect; inconclusive means small, poorly fitted or top-dose-only effect; inactive means flat fitted curve, though single readings scatter. The list is a sample of the results. Where a call stands in place of a potency, no number is given.

Test: qHTS for Inhibitors of human tyrosyl-DNA phosphodiesterase 1 (TDP1): qHTS in cells in absence of CPT; further: nearly all actives have a fitted effect of over 55% in size
Conditions: DT40 Tdp1-/- hTDP1 cells, no CPT, ATP luminescence, 48 h; activity change, negative = growth inhibition: at 46.2 µM (top of the series)
Method in brief: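 Chicken DT40 Tdp1-/- cells stably complemented with human TDP1 were seeded at 400 cells/well with DMSO in place of 20 nM camptothecin. After compound pinning, cells grew at least 48 hr at 37 °C; viability read by CellTiter-Glo luminescence.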
Potency means the concentration at half of the fitted maximal effect.

Structure (SMILES)	Potency
COc1ccc(S(=O)(=O)N(C)CC(=O)NCCCN2CCOCC2)cc1Cl	inactive
COc1ccc(C(C(O)C(=O)c2c[nH]c3ccccc23)N2CCN(c3ccccc3)CC2)cc1 (stereo not given)	25.9 µM (active)
O=C(NCCSc1ccccc1)c1ccco1	inactive
CCc1ccc2oc(-c3ccc(C)c(NC(=O)/C=C/c4ccco4)c3)nc2c1	18.4 µM (active)
CCOC(=O)c1cccc(NC(=O)CCc2c(C)nc3ncnn3c2C)c1	inactive
CCOc1ccc(-n2c(SCC(=O)NC3CCS(=O)(=O)C3)nnc2-c2cccnc2)cc1 (stereo not given)	inactive
Cc1ccccc1NC(=O)CSc1nc2ccc(Nc3nc(N4CCOCC4)nc(N4CCOCC4)n3)cc2s1	14.6 µM (active)
C=CCn1c(COc2ccccc2)nnc1SCC(=O)NCC(=O)OCC	inactive
O=C(Cn1c(-c2ccccn2)nc2ccccc21)NCCN1CCOCC1	inactive
CC(C)OCCCNC(=O)C1CC(=O)N(C2CCCCCCC2)C1 (stereo not given)	inactive
CCc1nnc(NS(=O)(=O)c2ccc(NC(=O)c3cccc(OC(F)(F)C(F)F)c3)cc2)s1	inactive
COc1ccc(CNC(=O)[C@H](Cc2c[nH]c3ccccc23)NC(C)=O)cc1OC	inactive
CCS(=O)(=O)N1CCN(C(=O)c2cccs2)CC1	inactive
Cc1nn(C)cc1N1C(=O)c2cccc3c(N)ccc(c23)C1=O	inactive
O=C(NCCCn1ccnc1)c1cc(Br)c(Br)s1	inactive
Cc1cccnc1NC(=O)Cn1c(=O)oc2ccccc21	inactive
Cc1cc(=O)cc(C)n1-c1ccc(Cl)c(Cl)c1	inactive
COc1cc(/C=C(\C#N)C(=O)Nc2ccc3ccccc3c2)c([N+](=O)[O-])cc1OC	inactive
O=C(OC1CC2CC1[C@H]1CCCCN1C2=O)N1CCOCC1 (stereo not given in full)	inactive
Cc1ccc(C2CC2C(=O)NN)cc1 (stereo not given)	inactive
c1cc(-n2cnnn2)ccc1NC1=NCCC1	inactive
Cc1csc2nc(COc3ccc(NC(=O)COc4ccccc4)cc3)cc(=O)n12	inactive
Cc1nnc(SCC(=O)N2CCOCC2)[nH]c1=O	inactive
COC(=O)N1CN(C(=O)OC)CN(C(=O)OC)C1	inactive
O=C(NCC(c1cccnc1)N1CCc2ccccc21)c1cccc(C(F)(F)F)c1 (stereo not given)	14.6 µM (active)
O=C(c1ccc(Cn2cc([N+](=O)[O-])cn2)o1)N1CCCC1	inactive
Cc1cc(=O)oc2c3c(cc(OCC(=O)NCc4ccccn4)c12)OC(C)(C)CC3	25.9 µM (active)
O=C(O)c1ccccc1/C=N/Nc1ccc(S(=O)(=O)Nc2ccc(Cl)cc2)cc1[N+](=O)[O-]	inactive
COc1ccccc1NC(=O)CSC1=Nc2ccccc2C2=NC(CC(=O)NCc3cccs3)C(=O)N12 (stereo not given)	20.6 µM (active)
Cn1cccc1C(C#N)c1ccccc1C#N (stereo not given)	inactive
